# Data: paper PMC7862700, “An all-to-all approach to the identification of sequence-specific readers for epigenetic DNA modifications on cytosine”
# Tests used:
# Assay in all cases: DAPPL (digital affinity profiling via proximity ligation, sequencing); 10 mM Tris-HCl pH 7.5, 50 mM NaCl, 1 mM DTT, 4% glycerol, room temperature, 30 min; GST-TFs on glutathione beads, 16-mer random dsDNA library, 0.1% formaldehyde crosslink after washing; high values mean tight binding
# FEV = target: T1, FEV (Homo sapiens, UniProt Q99581 1-238); conditions: protein: recombinant; tags: N-terminal GST; dsDNA, one strand shown
# T1 sequence: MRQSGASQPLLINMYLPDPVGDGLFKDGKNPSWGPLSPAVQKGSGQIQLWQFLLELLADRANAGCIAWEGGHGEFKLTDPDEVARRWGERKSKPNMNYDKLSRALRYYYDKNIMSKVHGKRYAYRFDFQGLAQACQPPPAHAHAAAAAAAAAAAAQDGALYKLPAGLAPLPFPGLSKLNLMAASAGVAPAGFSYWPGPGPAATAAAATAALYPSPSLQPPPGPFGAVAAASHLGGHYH
# Procedure, shortened: (§1)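 Sequencing on an Illumina NextSeq500 followed washing, crosslinking with 0.1% formaldehyde, proximity ligation (BsaI/T4 ligase, 1 h, 37 °C) and PCR amplification of pools that had been incubated for 30 min at room temperature with 200 nmole of a random double-stranded 16-mer DNA library in Tris/NaCl/DTT/glycerol buffer. Each pool held DNA-barcoded human transcription factors, expressed in yeast as GST fusions and captured on glutathione beads, plus a tag-only sample. Binding signal is a hexamer's read frequency for a factor divided by its frequency in the tag-only sample.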
# ETV5 = ETV5 (Homo sapiens, UniProt P41161 1-510); conditions: protein: recombinant; tags: N-terminal GST; dsDNA, one strand shown
# Procedure, shortened: as §1
# HSF1 = HSF1 (Homo sapiens, UniProt Q00613 1-529); conditions: protein: recombinant; tags: N-terminal GST; chain copies: 3; dsDNA, one strand shown
# Procedure, shortened: as §1
# SPIC = target: T2, SPIC (Homo sapiens, UniProt Q8N5J4 1-248); conditions: protein: recombinant; tags: N-terminal GST; dsDNA, one strand shown
# T2 sequence: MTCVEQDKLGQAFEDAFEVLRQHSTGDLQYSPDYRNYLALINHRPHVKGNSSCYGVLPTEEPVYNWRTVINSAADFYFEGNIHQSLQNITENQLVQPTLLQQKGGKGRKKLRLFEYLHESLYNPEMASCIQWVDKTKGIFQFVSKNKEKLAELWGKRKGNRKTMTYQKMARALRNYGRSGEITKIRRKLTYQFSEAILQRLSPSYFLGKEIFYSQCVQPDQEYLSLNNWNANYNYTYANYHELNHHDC
# Procedure, shortened: as §1
# ELF4 = ELF4 (Homo sapiens, UniProt Q99607 1-663); conditions: protein: recombinant; tags: N-terminal GST; dsDNA, one strand shown
# Procedure, shortened: as §1
# ELK4 = target: T3, ELK4 (Homo sapiens, UniProt P28324-2 1-405); conditions: protein: recombinant; tags: N-terminal GST; dsDNA, one strand shown
# T3 sequence: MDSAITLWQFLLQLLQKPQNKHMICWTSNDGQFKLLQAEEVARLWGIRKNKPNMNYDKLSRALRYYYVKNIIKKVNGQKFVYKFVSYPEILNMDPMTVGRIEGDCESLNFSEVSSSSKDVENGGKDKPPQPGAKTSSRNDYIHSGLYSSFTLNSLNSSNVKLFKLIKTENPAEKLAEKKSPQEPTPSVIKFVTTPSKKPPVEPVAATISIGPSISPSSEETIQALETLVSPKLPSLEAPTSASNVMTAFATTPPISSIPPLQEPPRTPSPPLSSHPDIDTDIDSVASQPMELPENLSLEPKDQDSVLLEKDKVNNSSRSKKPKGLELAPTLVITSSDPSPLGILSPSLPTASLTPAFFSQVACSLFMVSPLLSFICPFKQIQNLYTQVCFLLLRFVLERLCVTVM
# Procedure, shortened: as §1
# ETV2 = target: T4, ETV2 (Homo sapiens, UniProt O00321 1-342); conditions: protein: recombinant; tags: N-terminal GST; dsDNA, one strand shown
# T4 sequence: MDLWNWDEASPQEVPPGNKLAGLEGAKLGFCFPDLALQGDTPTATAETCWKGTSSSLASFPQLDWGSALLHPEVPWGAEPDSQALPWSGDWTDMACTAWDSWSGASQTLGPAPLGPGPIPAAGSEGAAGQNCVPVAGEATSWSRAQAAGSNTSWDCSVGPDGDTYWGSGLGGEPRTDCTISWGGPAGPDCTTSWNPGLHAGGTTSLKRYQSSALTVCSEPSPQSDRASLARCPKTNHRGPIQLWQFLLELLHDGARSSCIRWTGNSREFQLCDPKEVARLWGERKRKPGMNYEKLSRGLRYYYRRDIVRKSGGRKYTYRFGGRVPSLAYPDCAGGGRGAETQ
# Procedure, shortened: as §1
# ELF3 = target: T5, ELF3 (Homo sapiens, UniProt P78545 1-371); conditions: protein: recombinant; tags: N-terminal GST; dsDNA, one strand shown
# T5 sequence: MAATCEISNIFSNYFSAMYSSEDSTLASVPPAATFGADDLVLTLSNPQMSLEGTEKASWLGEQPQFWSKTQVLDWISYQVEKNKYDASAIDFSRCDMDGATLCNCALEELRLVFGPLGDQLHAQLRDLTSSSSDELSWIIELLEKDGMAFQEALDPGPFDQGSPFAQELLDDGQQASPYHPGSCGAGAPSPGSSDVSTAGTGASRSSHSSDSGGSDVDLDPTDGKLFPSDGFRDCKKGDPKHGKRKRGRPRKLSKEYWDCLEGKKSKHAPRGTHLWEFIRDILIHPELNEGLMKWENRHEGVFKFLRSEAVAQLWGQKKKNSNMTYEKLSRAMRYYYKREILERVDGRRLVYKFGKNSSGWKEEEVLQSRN
# Procedure, shortened: as §1
# CRX = CRX (Homo sapiens, UniProt O43186 1-299); conditions: protein: recombinant; tags: N-terminal GST; dsDNA, one strand shown
# Procedure, shortened: as §1
# ETV1 = ETV1 (Homo sapiens, UniProt P50549 1-477); conditions: protein: recombinant; tags: N-terminal GST; dsDNA, one strand shown
# Procedure, shortened: as §1
# ERF = target: T6, ERF (Homo sapiens, UniProt P50548 1-548); conditions: protein: recombinant; tags: N-terminal GST; dsDNA, one strand shown
# T6 sequence: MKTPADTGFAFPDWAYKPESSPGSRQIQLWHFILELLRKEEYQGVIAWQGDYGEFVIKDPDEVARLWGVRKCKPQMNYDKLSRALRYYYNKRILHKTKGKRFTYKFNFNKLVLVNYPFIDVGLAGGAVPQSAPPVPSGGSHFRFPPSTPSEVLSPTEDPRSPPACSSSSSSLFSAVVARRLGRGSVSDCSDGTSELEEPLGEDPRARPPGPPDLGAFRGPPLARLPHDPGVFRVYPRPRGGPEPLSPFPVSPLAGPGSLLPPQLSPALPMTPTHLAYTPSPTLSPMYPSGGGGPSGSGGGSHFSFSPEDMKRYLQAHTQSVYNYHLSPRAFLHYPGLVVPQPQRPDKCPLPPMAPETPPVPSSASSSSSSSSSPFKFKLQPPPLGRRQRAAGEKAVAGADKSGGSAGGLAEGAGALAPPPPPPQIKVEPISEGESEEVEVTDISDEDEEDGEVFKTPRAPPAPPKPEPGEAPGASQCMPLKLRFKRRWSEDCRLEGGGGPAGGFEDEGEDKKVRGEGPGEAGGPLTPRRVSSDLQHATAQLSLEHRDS
# Procedure, shortened: as §1
# ETV3L = target: T7, ETV3L (Homo sapiens, UniProt Q6ZN32 1-361); conditions: protein: recombinant; tags: N-terminal GST; dsDNA, one strand shown
# T7 sequence: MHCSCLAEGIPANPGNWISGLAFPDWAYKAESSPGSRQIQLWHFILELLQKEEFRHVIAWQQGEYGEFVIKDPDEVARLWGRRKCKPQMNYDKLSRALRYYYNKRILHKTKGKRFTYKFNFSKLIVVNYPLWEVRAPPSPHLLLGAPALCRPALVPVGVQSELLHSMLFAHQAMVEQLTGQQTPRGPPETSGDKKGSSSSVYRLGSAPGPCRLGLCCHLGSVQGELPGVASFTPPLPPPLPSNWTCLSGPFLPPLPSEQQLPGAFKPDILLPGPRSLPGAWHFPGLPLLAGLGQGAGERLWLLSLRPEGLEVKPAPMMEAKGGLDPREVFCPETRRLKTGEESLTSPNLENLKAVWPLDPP
# Procedure, shortened: as §1
# ETS2 = target: T8, ETS2 (Homo sapiens, UniProt P15036 1-469); conditions: protein: recombinant; tags: N-terminal GST; dsDNA, one strand shown
# T8 sequence: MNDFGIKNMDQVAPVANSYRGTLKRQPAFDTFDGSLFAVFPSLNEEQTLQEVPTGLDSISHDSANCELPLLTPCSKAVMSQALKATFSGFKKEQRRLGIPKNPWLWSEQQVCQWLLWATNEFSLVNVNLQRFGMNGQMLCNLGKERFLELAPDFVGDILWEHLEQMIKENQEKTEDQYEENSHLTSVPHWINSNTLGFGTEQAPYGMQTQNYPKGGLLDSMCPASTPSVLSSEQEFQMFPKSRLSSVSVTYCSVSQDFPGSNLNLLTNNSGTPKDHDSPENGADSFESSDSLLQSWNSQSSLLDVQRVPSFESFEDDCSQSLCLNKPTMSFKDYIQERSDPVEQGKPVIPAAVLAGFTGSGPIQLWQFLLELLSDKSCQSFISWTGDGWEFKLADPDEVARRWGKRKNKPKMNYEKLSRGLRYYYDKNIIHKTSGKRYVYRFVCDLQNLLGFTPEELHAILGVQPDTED
# Procedure, shortened: as §1
# SPDEF = target: T9, SPDEF (Homo sapiens, UniProt O95238 1-335); conditions: protein: recombinant; tags: N-terminal GST; dsDNA, one strand shown
# T9 sequence: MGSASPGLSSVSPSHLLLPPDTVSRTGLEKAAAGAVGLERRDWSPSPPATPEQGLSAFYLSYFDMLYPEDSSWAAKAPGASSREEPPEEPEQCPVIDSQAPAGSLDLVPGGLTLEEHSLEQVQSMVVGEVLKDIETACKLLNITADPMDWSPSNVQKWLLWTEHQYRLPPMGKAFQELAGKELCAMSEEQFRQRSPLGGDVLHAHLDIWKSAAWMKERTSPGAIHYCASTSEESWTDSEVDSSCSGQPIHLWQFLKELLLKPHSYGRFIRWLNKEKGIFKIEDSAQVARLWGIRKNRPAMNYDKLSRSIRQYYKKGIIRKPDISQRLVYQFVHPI
# Procedure, shortened: as §1
# ETV7 = target: T10, ETV7 (Homo sapiens, UniProt Q9Y603 1-341); conditions: protein: recombinant; tags: N-terminal GST; dsDNA, one strand shown
# T10 sequence: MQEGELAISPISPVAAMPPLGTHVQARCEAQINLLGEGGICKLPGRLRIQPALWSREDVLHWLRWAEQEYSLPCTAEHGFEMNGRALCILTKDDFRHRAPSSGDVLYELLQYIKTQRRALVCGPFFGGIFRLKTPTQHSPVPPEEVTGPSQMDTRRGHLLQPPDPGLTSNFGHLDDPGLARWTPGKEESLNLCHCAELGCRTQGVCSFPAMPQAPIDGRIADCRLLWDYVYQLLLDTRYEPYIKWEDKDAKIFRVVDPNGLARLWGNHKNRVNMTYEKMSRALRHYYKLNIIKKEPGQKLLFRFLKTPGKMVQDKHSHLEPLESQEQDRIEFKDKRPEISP
# Procedure, shortened: as §1
# ELF5 = target: T11, ELF5 (Homo sapiens, UniProt Q9UKW6-2 1-255); conditions: protein: recombinant; tags: N-terminal GST; dsDNA, one strand shown
# T11 sequence: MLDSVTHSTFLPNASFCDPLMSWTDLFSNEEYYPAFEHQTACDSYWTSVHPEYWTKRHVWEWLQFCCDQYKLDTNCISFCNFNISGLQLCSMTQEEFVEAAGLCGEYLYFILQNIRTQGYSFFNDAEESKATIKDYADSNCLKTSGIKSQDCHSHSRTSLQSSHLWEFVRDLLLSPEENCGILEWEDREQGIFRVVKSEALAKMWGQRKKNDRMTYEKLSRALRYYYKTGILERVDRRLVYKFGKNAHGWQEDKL
# Procedure, shortened: as §1
# ETV3 = target: T12, ETV3 (Homo sapiens, UniProt P41162-2 1-143); conditions: protein: recombinant; tags: N-terminal GST; dsDNA, one strand shown
# T12 sequence: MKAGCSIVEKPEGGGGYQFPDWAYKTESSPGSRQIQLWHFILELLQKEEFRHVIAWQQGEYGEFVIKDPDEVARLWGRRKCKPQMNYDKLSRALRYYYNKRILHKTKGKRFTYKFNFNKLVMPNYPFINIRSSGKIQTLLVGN
# Procedure, shortened: as §1
# ETV6 = ETV6 (Homo sapiens, UniProt P41212 1-452); conditions: protein: recombinant; tags: N-terminal GST; dsDNA, one strand shown
# Procedure, shortened: as §1
# Chain of ELF4 (Q99607 whole entry): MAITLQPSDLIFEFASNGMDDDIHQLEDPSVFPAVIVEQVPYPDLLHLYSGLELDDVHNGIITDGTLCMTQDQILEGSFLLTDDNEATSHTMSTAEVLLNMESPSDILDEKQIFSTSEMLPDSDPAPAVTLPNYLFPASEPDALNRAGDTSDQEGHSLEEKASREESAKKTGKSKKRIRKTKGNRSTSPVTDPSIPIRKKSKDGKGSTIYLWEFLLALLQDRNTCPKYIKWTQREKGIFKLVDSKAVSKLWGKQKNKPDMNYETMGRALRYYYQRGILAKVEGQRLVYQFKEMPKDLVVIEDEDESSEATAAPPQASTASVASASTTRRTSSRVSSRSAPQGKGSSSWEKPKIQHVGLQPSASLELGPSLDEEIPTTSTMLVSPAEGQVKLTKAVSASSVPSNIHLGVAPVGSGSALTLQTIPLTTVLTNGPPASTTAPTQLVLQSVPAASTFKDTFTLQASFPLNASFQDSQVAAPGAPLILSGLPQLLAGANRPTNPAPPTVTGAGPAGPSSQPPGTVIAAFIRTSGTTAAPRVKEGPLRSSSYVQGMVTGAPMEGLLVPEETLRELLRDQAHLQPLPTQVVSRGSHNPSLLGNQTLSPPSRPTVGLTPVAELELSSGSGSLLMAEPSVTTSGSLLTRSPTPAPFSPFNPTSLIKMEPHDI
# Chain of ETV1 (P50549 whole entry): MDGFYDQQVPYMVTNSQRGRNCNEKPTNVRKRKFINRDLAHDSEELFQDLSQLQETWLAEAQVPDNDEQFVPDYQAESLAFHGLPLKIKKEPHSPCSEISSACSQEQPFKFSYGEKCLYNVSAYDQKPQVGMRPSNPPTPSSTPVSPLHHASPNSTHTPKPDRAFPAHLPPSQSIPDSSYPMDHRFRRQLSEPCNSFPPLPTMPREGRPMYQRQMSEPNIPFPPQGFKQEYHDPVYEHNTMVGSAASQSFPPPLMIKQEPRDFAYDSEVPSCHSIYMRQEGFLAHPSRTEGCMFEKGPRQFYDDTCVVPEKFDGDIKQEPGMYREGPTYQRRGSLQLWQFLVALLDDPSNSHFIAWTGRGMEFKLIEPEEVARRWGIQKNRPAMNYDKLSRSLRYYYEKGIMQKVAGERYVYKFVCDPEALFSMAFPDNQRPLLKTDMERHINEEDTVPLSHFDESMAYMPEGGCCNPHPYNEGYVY
# Chain of ETV6 (P41212 whole entry): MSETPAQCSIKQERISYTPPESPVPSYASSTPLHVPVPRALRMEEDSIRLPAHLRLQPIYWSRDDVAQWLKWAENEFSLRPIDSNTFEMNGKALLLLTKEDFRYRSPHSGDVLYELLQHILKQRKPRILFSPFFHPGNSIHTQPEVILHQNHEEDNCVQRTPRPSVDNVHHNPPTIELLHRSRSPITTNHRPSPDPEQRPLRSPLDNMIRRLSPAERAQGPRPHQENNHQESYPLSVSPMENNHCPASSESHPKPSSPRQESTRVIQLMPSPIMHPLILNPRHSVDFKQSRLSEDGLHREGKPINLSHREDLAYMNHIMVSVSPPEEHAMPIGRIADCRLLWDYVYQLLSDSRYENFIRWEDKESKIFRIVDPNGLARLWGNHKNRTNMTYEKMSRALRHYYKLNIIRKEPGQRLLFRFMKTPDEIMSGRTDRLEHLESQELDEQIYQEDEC
# Chain of ETV5 (P41161 whole entry): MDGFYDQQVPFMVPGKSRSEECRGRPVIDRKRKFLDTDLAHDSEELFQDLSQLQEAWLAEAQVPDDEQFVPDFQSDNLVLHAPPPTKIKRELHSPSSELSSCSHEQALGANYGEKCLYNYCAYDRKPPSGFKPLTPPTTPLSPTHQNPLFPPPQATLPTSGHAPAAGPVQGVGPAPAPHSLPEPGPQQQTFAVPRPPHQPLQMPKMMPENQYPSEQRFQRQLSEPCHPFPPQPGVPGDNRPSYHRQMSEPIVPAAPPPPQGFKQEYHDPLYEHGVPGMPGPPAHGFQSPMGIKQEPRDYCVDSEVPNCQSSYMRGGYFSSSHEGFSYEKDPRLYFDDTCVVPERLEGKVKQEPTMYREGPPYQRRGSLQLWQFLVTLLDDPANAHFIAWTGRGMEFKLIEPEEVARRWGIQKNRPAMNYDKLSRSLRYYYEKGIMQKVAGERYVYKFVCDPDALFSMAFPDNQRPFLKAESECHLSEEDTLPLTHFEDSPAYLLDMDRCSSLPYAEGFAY
# Chain of CRX (O43186 whole entry): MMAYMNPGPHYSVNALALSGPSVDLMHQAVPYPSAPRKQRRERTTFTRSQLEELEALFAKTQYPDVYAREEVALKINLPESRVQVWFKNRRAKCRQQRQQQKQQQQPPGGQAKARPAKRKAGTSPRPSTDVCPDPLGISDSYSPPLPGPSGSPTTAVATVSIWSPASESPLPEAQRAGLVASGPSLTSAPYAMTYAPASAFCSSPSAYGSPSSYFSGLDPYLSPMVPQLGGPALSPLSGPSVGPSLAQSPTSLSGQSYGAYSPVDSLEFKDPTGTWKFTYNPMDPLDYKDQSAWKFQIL
# Chain of HSF1 (Q00613 whole entry): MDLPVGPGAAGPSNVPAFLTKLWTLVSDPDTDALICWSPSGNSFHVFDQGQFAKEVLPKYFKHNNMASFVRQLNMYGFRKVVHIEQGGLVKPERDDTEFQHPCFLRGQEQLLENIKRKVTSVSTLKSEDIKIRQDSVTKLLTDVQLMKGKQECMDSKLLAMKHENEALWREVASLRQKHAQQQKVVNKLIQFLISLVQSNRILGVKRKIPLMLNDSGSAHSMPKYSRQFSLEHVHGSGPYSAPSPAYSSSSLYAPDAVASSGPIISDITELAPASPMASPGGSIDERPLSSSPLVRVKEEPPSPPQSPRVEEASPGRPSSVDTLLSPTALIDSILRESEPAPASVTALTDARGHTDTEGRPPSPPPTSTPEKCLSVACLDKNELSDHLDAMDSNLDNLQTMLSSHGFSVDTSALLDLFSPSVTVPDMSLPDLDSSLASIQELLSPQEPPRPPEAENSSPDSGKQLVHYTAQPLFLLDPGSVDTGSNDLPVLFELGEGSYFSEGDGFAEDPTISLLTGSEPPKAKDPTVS
sequence,measurement,setting,value
CTTATG,binding signal,FEV,"1.35 fold enrichment (6-mer frequency, TF over GST control)"
same,binding signal,ETV5,"1.5 fold enrichment (6-mer frequency, TF over GST control)"
same,binding signal,HSF1,"1.64 fold enrichment (6-mer frequency, TF over GST control)"
same,binding signal,SPIC,"1.33 fold enrichment (6-mer frequency, TF over GST control)"
same,binding signal,ELF4,"1.49 fold enrichment (6-mer frequency, TF over GST control)"
same,binding signal,ELK4,"1.55 fold enrichment (6-mer frequency, TF over GST control)"
same,binding signal,ETV2,"1.37 fold enrichment (6-mer frequency, TF over GST control)"
same,binding signal,ELF3,"1.45 fold enrichment (6-mer frequency, TF over GST control)"
same,binding signal,CRX,"2.2 fold enrichment (6-mer frequency, TF over GST control)"
same,binding signal,ETV1,"1.58 fold enrichment (6-mer frequency, TF over GST control)"
same,binding signal,ERF,"1.52 fold enrichment (6-mer frequency, TF over GST control)"
same,binding signal,ETV3L,"1.35 fold enrichment (6-mer frequency, TF over GST control)"
same,binding signal,ETS2,"1.43 fold enrichment (6-mer frequency, TF over GST control)"
same,binding signal,SPDEF,"1.53 fold enrichment (6-mer frequency, TF over GST control)"
same,binding signal,ETV7,"1.47 fold enrichment (6-mer frequency, TF over GST control)"
same,binding signal,ELF5,"1.42 fold enrichment (6-mer frequency, TF over GST control)"
same,binding signal,ETV3,"1.64 fold enrichment (6-mer frequency, TF over GST control)"
same,binding signal,ETV6,"1.4 fold enrichment (6-mer frequency, TF over GST control)"
